HTR5A ag – counter-screen for OPRM1-OPRD1 agonists: human HTR5A agonism; AID 504692; 0.61% of 340,000 active; HTR5A agonist assay, luminescence, cell-based; P47898; activation, % at 9.3 µM; in the data active means activation mostly above about 9.5%, no sharp cut-off; inactive means mostly below about 7.6%;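 further: 0% = cells with vehicle only and 100% = reference agonist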
HTR5A inv ag – inverse agonist of human HTR5A in OPRM1-OPRD1 counter-screen; HTR5A cell line, luminescence, inverse agonism; AID 504634; inhibition, % at 9.3 µM; P47898; 0.083% of 340,000 active; in the data active means inhibition mostly above about 23%, no sharp cut-off; inactive means mostly below about 18%;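 further: 0% = cells with DMSO and 100% = no-cell wells with DMSO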
MOR-DOR ag-1 – agonists of human mu-delta opioid receptor heterodimerization; cells, OPRM1-OPRD1 heterodimerization, luminescence; AID 504326; 0.3% of 340,000 active; activation, % at 9.3 µM;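 further: 0% = vehicle-treated cells and 100% = reference agonist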
Target sequence (P35372 whole entry, looked up): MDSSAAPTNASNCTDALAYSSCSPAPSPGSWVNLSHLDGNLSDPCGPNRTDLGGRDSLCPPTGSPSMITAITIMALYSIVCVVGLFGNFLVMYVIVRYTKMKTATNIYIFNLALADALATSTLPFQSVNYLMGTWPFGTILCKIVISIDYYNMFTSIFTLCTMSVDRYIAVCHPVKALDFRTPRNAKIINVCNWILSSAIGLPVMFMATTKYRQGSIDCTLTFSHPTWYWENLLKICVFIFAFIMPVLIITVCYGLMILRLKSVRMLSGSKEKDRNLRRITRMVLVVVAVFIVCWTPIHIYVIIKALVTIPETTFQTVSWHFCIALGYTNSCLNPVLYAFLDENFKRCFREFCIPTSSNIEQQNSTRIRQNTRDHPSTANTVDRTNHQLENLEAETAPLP
Target sequence (P41143 whole entry, looked up): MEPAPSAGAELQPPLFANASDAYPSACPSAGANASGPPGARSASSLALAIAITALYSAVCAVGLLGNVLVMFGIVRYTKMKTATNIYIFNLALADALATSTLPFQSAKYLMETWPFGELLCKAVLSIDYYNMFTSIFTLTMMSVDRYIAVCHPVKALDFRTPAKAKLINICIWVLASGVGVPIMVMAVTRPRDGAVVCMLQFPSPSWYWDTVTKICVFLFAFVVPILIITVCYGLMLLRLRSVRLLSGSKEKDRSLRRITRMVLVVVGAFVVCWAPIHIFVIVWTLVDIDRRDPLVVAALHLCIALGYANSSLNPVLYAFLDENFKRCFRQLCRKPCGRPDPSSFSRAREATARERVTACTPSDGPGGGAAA
MOR-DOR inv ag – mu-delta opioid heterodimer inverse agonism. AID 504357. inhibition, % at 9.3 µM. cell-based MOR-DOR heterodimer luminescence. 0.21% of 340,000 active; in the data active means inhibition above about 22%, passing the limit was not always enough;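 further: 0% = cells with DMSO and 100% = wells without cells with DMSO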
MOR-DOR ag-2 – promotes OPRM1-OPRD1 heterodimerization in HTR5A counter-screen; shares compounds with HTR5A ag; U2OS counter-screen cells, complementation luminescence, 3 h; activation, % at 9.3 µM; 13% of 800 active; AID 504913
HTR5A ag conf – HTR5A (human) agonism, confirmation | shares compounds with HTR5A ag | HTR5A agonist cell assay, luminescence | activation, % at 9.3 µM | 17% of 800 active | AID 504915; in the data active means activation above about 17%;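 further: 0% = cells with vehicle only and 100% = full reference agonist response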
The depositor's hits bear a star; . = no result given. Most compounds without a hit are left out; they make up all but 1.1% or so of the library. Unless noted, no stated cut-off is given here; in the data, active means activation above about 18%; inactive means the rest.

SMILES	HTR5A ag	HTR5A inv ag	MOR-DOR ag-1	MOR-DOR inv ag	MOR-DOR ag-2	HTR5A ag conf
CC(=O)N1CCc2c(sc(NC(=O)C3COc4ccccc4O3)c2C(N)=O)C1 (configuration not stated)	38*	-138	-1	5	0	49*
O=C(Oc1c(Cl)cc(Cl)c2cccnc12)c1ccco1	26*	0	4	-26	4	0
NC(=S)N/N=C/c1ccc(Br)o1	-2	22	-2	11	.	.
Cc1ccc(Oc2nnc(-c3ccccc3)cc2C#N)cc1	18*	-26	6	-25	6	4
COc1ccc(C2CC(c3ccccc3OC(=O)/C=C/c3ccccc3)=NN2C(C)=O)cc1 (configuration not stated)	-1	2	-1	3	.	.

High-throughput results deposited in PubChem by The Scripps Research Institute Molecular Screening Center.
